Here are results for 103 compounds from PubChem BioAssay AID431 (Sanford-Burnham Center for Chemical Genomics, 2006).

About 1,100 (1.7%) of roughly 63,000 compounds were called active. The sample holds actives, similar compounds and a random draw of the others, so the mix is not that of the screen. Entries with a potency or affinity are not part of this list. A number with no mark means an inactive call.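 Rule for the calls: active = compounds whose percent cytotoxicity in the single-dose primary screen, scaled between solvent and toxic-drug controls, exceeds 50; inactive = the rest.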

This experiment can be described thus: cytotoxicity in KRAS-transformed pancreatic duct cells, primary screen, cell-based, fluorescence, HTS (AID 431).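 Note: 0% = DMSO solvent wells and 100% = doxorubicin-treated wells.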 Particulars: HPDE-C7K KRASV12 cells, Alamar Blue viability, 48 h; at 10 µM; hits give high values. On the technique in general: Resazurin is reduced to fluorescent resorufin, in cell work by metabolically active cells.
Consider `COc1ccc(C(=O)O)cc1F`, for which the cytotoxicity was 2.5%.

Regarding `O=C(Oc1ccc2c(c1)OCO2)c1cc2c(s1)CCC2`, the cytotoxicity is 66.1% (active).

Consider `COCc1nc2ccccc2n1Cc1ccc(Br)cc1`, for which the cytotoxicity is -5.7%.

As to `O=C(c1ccc(COc2ccccc2Cl)o1)N1CCN(Cc2ccc3c(c2)OCO3)CC1`, the cytotoxicity is 65.1% (active).

Regarding `CCC(C)[C@H](NC(=O)NCc1cccs1)C(=O)OC` (stereo partly drawn), the cytotoxicity was 7.9%.

For `Cc1cccc(N2CCN(C(=O)c3ccc(Cl)c(S(=O)(=O)NCc4ccco4)c3)CC2)c1C`, the cytotoxicity is 55.9% (active).

For the compound `CCOc1ccc(C2CC(=O)c3c([nH]c(C(=O)OC)c3C)C2)cc1OC` (stereo not drawn), the cytotoxicity was 6.3%.

As to `CCOC(=O)Oc1ccc2oc(=O)cc(C)c2c1`, the cytotoxicity is 10.2%.

Take `Cc1ccccc1C(=O)N1CCC(C(=O)Nc2cccc(F)c2)CC1`: the cytotoxicity was 3%.

Turning to `c1ccc2c(c1)[nH]c1c(N3CCSCC3)ncnc12`, the cytotoxicity is 44.2%.

On to `CCC(c1nnnn1Cc1ccccc1)N(Cc1ccco1)Cc1cc2cc(OC)ccc2[nH]c1=O` (stereo not drawn), for which the cytotoxicity was 22.2%.

Turning to `O=C(Cc1cc(=O)[nH]c(=O)[nH]1)N1CCN(C(=O)c2ccco2)CC1`, the cytotoxicity was 7.1%.

On to `O=C(NC1CCCC1)c1sc(=S)n2c1[nH]c(=O)c1ccccc12`, for which the cytotoxicity is 68.9% (active).

Regarding `CCn1ncc(C2=NOC(C(=O)NCc3ccc(Cl)cc3)C2)c1C` (stereo not drawn), the cytotoxicity is 59.3% (active).

With `CN(C)CC(C(=O)c1ccccc1)c1ccccc1` (stereo not drawn), the cytotoxicity is 100% (active).

Regarding `CCOC(=O)N1CCN(C(=O)Cn2nc(C)c3sc4ccccc4c3c2=O)CC1`, the cytotoxicity was -5%.

As to `CCC(C)n1ncn(-c2ccc(N3CCN(c4ccc(OCC5COC(Cn6cncn6)(c6ccc(Cl)cc6Cl)O5)cc4)CC3)cc2)c1=O` (stereo not drawn), the cytotoxicity is 68.7% (active).

Take `O=C(CSc1nnc(COc2ccccc2)o1)NCCc1ccccc1`: the cytotoxicity is -27.9%.

As to `Cc1cc(C(=O)CN2C(=O)NC(C)(c3cccc(Br)c3)C2=O)c(C)n1Cc1ccco1` (stereo not drawn), the cytotoxicity was 17%.

In the case of `COc1ccccc1-c1nnc2sc(-c3cc4ccccc4o3)nn12`, the cytotoxicity is 61.8% (active).

For `Cc1cc(C(=O)Nc2sc(C)c(C)c2C#N)no1`, the cytotoxicity was -0.7%.

Turning to `O=C(CCN1C(=O)COc2ccccc21)NCCN1CCN(c2ccccc2F)CC1`, the cytotoxicity is 2%.

Turning to `Cn1c(NCc2ccccc2)nc2c1c(=O)n(Cc1ccc(Br)cc1)c(=O)n2C`, the cytotoxicity is 21.3%.

As for `COc1cc2cc(C)c(SCC(=O)N3CCOCC3)nc2cc1OC`, the cytotoxicity was -9.8%.

Regarding `O=C(Nc1ccc(F)c(F)c1)NC1CCCCC1`, the cytotoxicity was -0.5%.

For the compound `CCc1ccc(CCC(=O)Nc2sc3c(c2C#N)CCCC3)o1`, the cytotoxicity is 73.8% (active).

In the case of `CC1(C)CC(=O)C2=C(C1)Oc1ncn(CCCn3ccnc3)c(=N)c1C2c1ccccc1` (stereo not drawn), the cytotoxicity is 9.8%.

With `CN(CC(=O)Nc1ccc(C#N)cc1)Cc1ccc(Cl)cc1`, the cytotoxicity was 2.8%.

Take `COc1cc(C2C(C#N)=C(N)Oc3cc(C)oc(=O)c32)cc2c1OCO2` (stereo not drawn): the cytotoxicity was -4.3%.

In the case of `COC(=O)C1=C(C)NC(=O)CC1c1cccc(Cl)c1Cl` (stereo not drawn), the cytotoxicity was -0.8%.

Turning to `Cc1c(C(=O)OCCOC(C)C)[nH]c2c1C(=O)CC(c1ccco1)C2` (stereo not drawn), the cytotoxicity was 68.1% (active).

For `COc1ccc(Oc2c(C)oc3cc(OC(=O)N4CCOCC4)ccc3c2=O)cc1`, the cytotoxicity is -5%.

On to `Cc1onc(-c2ccccc2)c1C(=O)Nc1cc(C(F)(F)F)ccc1N1CCOCC1`, for which the cytotoxicity was 60.3% (active).

In the case of `O=C(c1cccnc1)N1CCC(c2nc3ccccc3[nH]2)CC1`, the cytotoxicity was -11.8%.

`COC(=O)c1ccccc1NS(=O)(=O)c1ccc(O)c(C(=O)O)c1`: the cytotoxicity is 19.7%.

`CCn1cc(C(=O)N=c2sc3ccccc3n2C)c(=O)c2ccc(C)nc21`: the cytotoxicity is -2%.

For the compound `COc1ccc(-c2noc(COc3ccc(C)c(C)c3)n2)cc1OC`, the cytotoxicity was 4.5%.

Regarding `O=[n+]1cc(-c2ccc(F)cc2)n([O-])c2c1CCC2`, the cytotoxicity is -13.4%.

In the case of `CC1(C)CC(=O)C2=C(C1)OC(N)=C(C#N)C2c1cccc(OC(=O)c2ccco2)c1` (stereo not drawn), the cytotoxicity is -2.4%.

For `Cc1ccc(C(=O)CSC2=C(C#N)C(c3ccco3)CC(=O)N2)c(C)c1` (stereo not drawn), the cytotoxicity is 5%.

As to `CCSc1nnc(NC(=O)c2cc(C)oc2C)s1`, the cytotoxicity was 10.1%.

`CCOC(=O)C1=C(CS(=O)(=O)c2ccccc2)NC(=O)NC1c1ccccc1OCC` (stereo not drawn): the cytotoxicity was -3.7%.

As to `O=C(Nc1cc(C(F)(F)F)ccc1N1CCOCC1)c1ccco1`, the cytotoxicity was -2.4%.

Take `CCCCNc1ncnc2c1cnn2-c1ccc(Cl)cc1`: the cytotoxicity was 28.5%.

Regarding `CCC(=O)Nc1nnc(SCC(=O)Nc2ccc(F)cc2)s1`, the cytotoxicity is -4.3%.

For the compound `CCOc1ccccc1NC(=O)Cn1nnc(C(=O)Nc2ccc(C)cc2)c1N`, the cytotoxicity is 5.2%.

Regarding `Cc1ccnc(NC(=O)CCC(=O)N(CC(=O)NC2CCCCC2)c2ccc3c(c2)OCO3)c1`, the cytotoxicity is -7.7%.

In the case of `C=CCn1cnc2c(c1=O)c1nc3ccccc3nc1n2/N=C/c1ccccn1`, the cytotoxicity was -21.9%.

For the compound `CN(C)c1ncc(C(=O)O)cn1`, the cytotoxicity is 21.7%.

As to `Cn1cc(Cl)c(C(=O)Nc2cccc(Cl)c2Cl)n1`, the cytotoxicity is -18.7%.

Take `O=C(NC1CCN(C(=O)N2c3ccccc3Sc3ccccc32)CC1)c1ccco1`: the cytotoxicity is -3.7%.

Take `O=C(OC(C(=O)NCC1CCCO1)c1ccc(F)cc1)c1ccco1` (stereo not drawn): the cytotoxicity is -12.4%.

With `O=C(Nc1ccc(F)cc1Cl)c1ccc2c(=O)n3c(nc2c1)CCCCC3`, the cytotoxicity was -3.1%.

As for `C#CC(C)(C)NC(=O)c1ccccc1OC`, the cytotoxicity was -11.3%.

Consider `COc1ccc(C2CC(=O)C3=C(C2)NC(C)=C(C#N)C3c2ccc(N(C)C)cc2)cc1` (stereo not drawn), for which the cytotoxicity was -3.8%.

On to `CC1(N2CCOCC2)CC2(O)C(=[N+]1[O-])CCc1nonc12` (stereo not drawn), for which the cytotoxicity was 17.7%.

With `Cc1c(NC(=O)c2ccc3c(c2)OCO3)cccc1-c1nc2ccccc2o1`, the cytotoxicity was -4.5%.

For `CCN(CC)CCCN1C(=O)C(=O)/C(=C(/O)c2cc(C)ccc2C)C1c1cccnc1` (stereo not drawn), the cytotoxicity was -4.8%.

With `Cc1nc(NCC2CCCO2)c2oc3ccccc3c2n1` (stereo not drawn), the cytotoxicity was 6.5%.

Take `CCCCn1c(SCC(=O)Nc2cc(C)on2)nc2ccsc2c1=O`: the cytotoxicity was -1.8%.

Turning to `CCOC(=O)Cc1cc(=O)[nH]c(Nc2nc3ccccc3o2)n1`, the cytotoxicity is -12.3%.

As to `Cc1ccc(O)c(Sc2cc(C)ccc2O)c1`, the cytotoxicity is 65.2% (active).

On to `Cc1ccc(OCCN2CCN(C(=O)CCC(=O)Nc3nnc(C(C)C)s3)CC2)cc1`, for which the cytotoxicity was 14.3%.

`Cc1cc(C)n(-c2nc3nonc3nc2-n2nc(C)cc2C)n1`: the cytotoxicity is -2.4%.

As to `CCN=C1SC(CC(=O)Nc2sc3c(c2C#N)CCCC3)C(=O)N1CC` (stereo not drawn), the cytotoxicity was -3.9%.

As to `N/C(=N\c1nc2c(c(=O)[nH]1)CCCC2)Nc1ccccc1`, the cytotoxicity is 12.1%.

`CC(C)C(c1nnnn1C1CCCC1)N1CCc2ccccc21` (stereo not drawn): the cytotoxicity was -8.4%.

Take `COC(=O)c1cccc(NC(=O)CSc2nnc(COc3cccc(C)c3)n2C)c1`: the cytotoxicity is -15.1%.

For `O=C(Nc1nncs1)c1ccc(N2C(=O)C3C4C=CC(C4)C3C2=O)cc1` (stereo not drawn), the cytotoxicity is 10.1%.

For `CCOC(=O)C1=C(C)NC(SCC(=O)Nc2cc(C)on2)=C(C#N)C1c1cccs1` (stereo not drawn), the cytotoxicity is 32.3%.

In the case of `Cc1c(Cl)cccc1Nc1ccccc1C(=O)O`, the cytotoxicity is 46%.

For `CC(=O)Nc1cccc(OCC(O)Cn2cnc3ccccc32)c1` (stereo not drawn), the cytotoxicity was 3.6%.

Take `Cn1c(=O)c2c(SCc3cccnc3)nc(C3CC3)nc2n(C)c1=O`: the cytotoxicity is -15.9%.

For `O=C(Nc1nc(-c2cccs2)c(-c2ccccc2)s1)c1ccco1`, the cytotoxicity was 58.9% (active).

For `C=CCn1c(C)cc(C(=O)CSc2nnc(Cc3ccccc3)o2)c1C`, the cytotoxicity was -7.3%.

As for `CCN1CCN(Cc2nc(N)nc(Nc3ccc(C)c(C)c3)n2)CC1`, the cytotoxicity was -24.7%.

For the compound `COc1ccc(-n2nnnc2-c2cccnc2)cc1`, the cytotoxicity is 0.7%.

As for `O=C(c1ccco1)N1CCN(c2ncnc3c2[nH]c2ccccc23)CC1`, the cytotoxicity was 21.1%.

In the case of `CN(C)CC(=O)Nc1cc(C(F)(F)F)ccc1Cl`, the cytotoxicity is -7.9%.

Turning to `CN(C)c1ccc(-c2nn3c(-c4ccncc4)nnc3s2)cc1`, the cytotoxicity was -7.6%.

With `O=C(Nc1ccc(Cl)cc1)c1cc2nc(-c3ccco3)cc(C(F)(F)F)n2n1`, the cytotoxicity was 69.4% (active).

As to `CCn1ncc(C2=NOC(C(=O)NCc3ccccc3)C2)c1C` (stereo not drawn), the cytotoxicity is 48.7%.

With `COC(=O)C1=C(C)N(c2ccc(F)c(Cl)c2)C(=O)C1`, the cytotoxicity is 0.2%.

In the case of `CCc1nnc(NC(=O)CSc2nnc(Cc3cccn3C)n2C)s1`, the cytotoxicity is 4%.

In the case of `O=C(NC1CCCc2ccccc21)C1CCN(S(=O)(=O)c2cnc[nH]2)CC1` (stereo not drawn), the cytotoxicity is -2.5%.

With `COc1ccc(CN(C(=O)CSc2nnc(-c3ccccc3F)o2)c2ccc(F)cc2)cc1`, the cytotoxicity was 16.8%.

For the compound `CCOC(=O)N1CCN(Cc2nc(-c3ccccc3)no2)CC1`, the cytotoxicity was 11.5%.

Take `COc1ccc(OC)c(NS(=O)(=O)c2ccc(N3CCCC3=O)cc2)c1`: the cytotoxicity was 79.5% (active).

With `CCN(CC)c1ccc2cc(-c3nc4ccccc4n3C)c(=O)oc2c1`, the cytotoxicity is 53.3% (active).

Consider `O=C(Oc1ccc2c(c1)OCO2)c1ccncc1`, for which the cytotoxicity is 12.7%.

Take `O=C(NCCCN1CCN(c2ccccc2F)CC1)Nc1ccc(F)cc1`: the cytotoxicity is -10.3%.

Regarding `CN(C)c1ccc(-c2nn3c(-c4ccc(Cl)cc4Cl)nnc3s2)cc1`, the cytotoxicity was 50.5% (active).

Turning to `CC(=O)Nc1cc(C(F)(F)F)ccc1N1CCOCC1`, the cytotoxicity is -2.7%.

As for `COc1cc(C2Nc3cc(Cl)c(S(N)(=O)=O)cc3S(=O)(=O)N2)cc(OC)c1OC` (stereo not drawn), the cytotoxicity was -17.3%.

In the case of `CC1C(=O)C(C)C(c2ccc3c(c2)OCO3)NC1c1ccc2c(c1)OCO2` (stereo not drawn), the cytotoxicity was 1.3%.

For `COc1ccc(-c2[nH]c(-c3cccc(OC)c3)nc2SCC(=O)NCc2ccco2)cc1`, the cytotoxicity is 50.4% (active).

Take `O=C(Nc1ccccn1)c1ccc2ccccc2n1`: the cytotoxicity was -3.6%.

Turning to `CC1(C)c2ssc(=S)c2-c2ccccc2N1C(=O)c1ccco1`, the cytotoxicity was -6.9%.

In the case of `CSCSC1=C(C#N)C(c2ccccc2Cl)C(C(C)=O)=C(C)N1` (stereo not drawn), the cytotoxicity was 23.4%.

For `Cc1nc(SCC(=O)CC(=O)OC(C)C)c(C#N)c(C)c1C`, the cytotoxicity was -4.4%.

As to `CCOC(=O)C1=C(N2CCCCC2)c2cc3c(n2C1=O)CCCC3`, the cytotoxicity was 3.2%.

With `COc1ccc(C(=O)Oc2c(CN3CCOCC3)cc(Cl)c3cccnc23)cc1OC`, the cytotoxicity is 13.7%.

With `COc1ccc(C2CC(=O)N3C(=C2C#N)SCC3(O)c2ccccc2)cc1` (stereo not drawn), the cytotoxicity is 12.5%.
